# Source: the supplement of paper PMC10127200
# Structures can show the parent of a compound that is named as a salt.
# Experiments:
# Test in all cases: Euclidean distance of Cell Painting phenotypic profile (signed KS, 77 features) to DMSO centroid (dimensionless distance); 5 or 10 uM (library dependent); higher = stronger phenotypic change vs DMSO (phenoactivity)
# Details in all cases: 48 h
# [1] = system: 786-O
# In short: (§1)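 At 10 or 5 uM, as set by the library, and 0.1% DMSO final, compounds were applied for 48 h to five cancer lines and one healthy fibroblast line. Stained cells were imaged confocally at 20X in 9 fields per well, and Harmony extracted 77 features scored as signed Kolmogorov-Smirnov statistics against vehicle wells on the same plate. Profiles underwent plate-position correction, correlation weighting and replicate averaging at the top dose. Phenoactivity is the Euclidean distance from each such profile to the median vehicle profile.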
# [2] = system: A549
# In short: as §1
# [3] = system: DU145
# In short: as §1
# [4] = system: FB
# In short: as §1
# [5] = system: HEPG2
# In short: as §1
# [6] = system: OVCAR4
# In short: as §1
Compound,Euclidean distance [1],Euclidean distance [2],Euclidean distance [3],Euclidean distance [4],Euclidean distance [5],Euclidean distance [6]
COCCc1ccc(OCC(O)CNC(C)C)cc1 (configuration not stated) [Metoprolol Tartrate],0.573,0.762,0.69,0.67,0.507,0.885
CCCN(CCC)S(=O)(=O)c1ccc(C(=O)O)cc1 [Probenecid],1.08,0.549,1.42,0.831,0.652,1.69
COC(=O)N[C@@H](C)CNc1nccc(-c2cn(C(C)C)nc2-c2cc(Cl)cc(NS(C)(=O)=O)c2F)n1,2.13,1.78,1.47,2.67,3.02,1.86
CC(C)(C)C#Cc1cc(N(C(=O)[C@H]2CC[C@H](C)CC2)[C@H]2CC[C@H](O)CC2)c(C(=O)O)s1 [VX-222 (VCH-222. Lomibuvir)],0.681,0.474,1.14,0.678,2.05,0.601
C[C@]12CCCN1CC1=NNC(=O)c3cc(F)cc4[nH]c2c1c34 [Pamiparib (BGB-290)],1.52,1.68,1.44,1.48,2.36,1.71
O=C(NCc1c(F)cc(F)cc1F)c1cn2c(c(O)c1=O)C(=O)N1[C@H]3CC[C@H](C3)O[C@@H]1C2 [Bictegravir],1.77,3.73,2.63,2.16,1.04,2.99
Cc1cc(O)c2c(c1)C(=O)c1cccc(O)c1C2=O [Chrysophanic Acid],1.36,0.646,1.3,1.64,1.34,1.43
CNC(=O)c1nn(C)c2c1C(C)(C)Cc1cnc(Nc3ccc(N4CCN(C)CC4)cc3)nc1-2,2.4,3.03,2.9,3.36,2.65,2.9
CN1CCN(C2=Nc3ccccc3Oc3ccc(Cl)cc32)CC1 [Loxapine Succinate],0.937,0.901,1.33,0.885,0.582,0.838
O=C(O)CCCCC(CCSCc1ccccc1)SCc1ccccc1 (configuration not stated),0.848,0.928,1.09,0.687,0.938,0.821
COCCCC/C(=N\OCCN)c1ccc(C(F)(F)F)cc1 [Fluvoxamine maleate],1.27,0.895,0.762,1.25,1.1,1.58
O=C(O)C(=O)O.[NH-][C@@H]1CCCC[C@H]1[NH-].[Pt+2] [Oxaliplatin],3.37,3.26,1.5,2.95,3.19,3.47
O=c1sn(-c2cccc3ccccc23)c(=O)n1Cc1ccccc1 [Tideglusib],0.967,0.321,0.768,0.656,0.456,1.14
CNC1(C)C2CCC(C2)C1(C)C (configuration not stated) [Mecamylamine Hydrochloride],1.04,0.418,0.617,1.01,0.384,1.18
CC1Cc2ccccc2N1NC(=O)c1ccc(Cl)c(S(N)(=O)=O)c1 (configuration not stated) [Indapamide],0.856,0.679,1.26,0.772,1.91,1.41
CN(C[C@@H]1COCCO1)S(=O)(=O)Nc1ccc2ccc3ncc(-c4cnn(C)c4)cc3c(=O)c2c1,1,0.895,1.01,3.07,0.888,1
Cc1cc(=O)oc2cc(O)ccc12 [4-Methylumbelliferone (4-MU)],0.739,0.856,0.979,0.746,0.603,0.95
OCCn1cc(-c2cnc3nnn(Cc4ccc5ncccc5c4)c3n2)cn1,0.916,0.988,0.98,0.792,1.2,1.08
O=C(Cn1cnnn1)N[C@@H]1C(=O)N2C(C(=O)O)=C(CSc3nncs3)CS[C@H]12 [Ceftezole],1.01,0.658,0.963,1.09,0.476,0.782

Compound,Euclidean distance [1],Euclidean distance [2],Euclidean distance [3],Euclidean distance [4],Euclidean distance [5],Euclidean distance [6]
CNC(=O)[C@H](Cc1ccccc1)NC(=O)[C@H](CC(C)C)[C@H](CSc1cccs1)C(=O)NO [Batimastat (BB-94)],1.52,1.51,1.25,1.68,2.06,1.53
COc1ccc(C(=O)c2ccccc2)c(O)c1 [Oxybenzone],1.07,0.943,0.824,1.34,0.753,1.32
COc1cc(OC)c(/C=C/S(=O)(=O)Cc2ccc(OC)c(NCC(=O)O)c2)c(OC)c1,2.84,2.83,4.64,3.03,3.6,2.72
Cc1[nH]c(=O)c(C#N)cc1-c1ccncc1 [Milrinone],0.957,0.855,0.761,0.918,0.762,0.888
COc1ccccc1N1CCN(CCN2C(=O)CC3(CCCC3)CC2=O)CC1,1.45,1.72,1.3,1.24,1.77,1.54
COc1ccccc1N1CCN(CCCNc2cc(=O)n(C)c(=O)n2C)CC1 [Urapidil HCl],1.39,0.9,0.94,0.778,0.34,0.898
CCCCC[C@H](O)/C=C/[C@H]1[C@H](O)CC(=O)[C@@H]1C/C=C\CCCC(=O)O [Prostaglandin E2 (PGE2)],1.77,0.85,0.915,1.08,0.522,1.33
C[C@H](NC(=O)CCc1nc2ccccc2c(=O)[nH]1)c1ccccc1,1.42,1.74,1.13,1.04,1.15,1.27
COc1ccc(C2OCC3C(c4cc(OC)c(OC)c(OC)c4)OCC23)cc1OC (configuration not stated) [Magnolin],0.904,0.78,1.05,1.02,0.56,0.966
CC(C)(CO)c1cc2cc(NC(=O)C3(c4ccc5c(c4)OC(F)(F)O5)CC3)c(F)cc2n1C[C@@H](O)CO,1.47,1.89,1.24,2.93,0.904,2.17
CNCc1ccc(C)c(NC(=O)c2ccc(Nc3nc(-c4ccccc4)c4ccccc4n3)cc2)c1,5.12,4.68,3.37,4.9,5.84,4.54
CCOC(=O)C1=C[C@@H](OC(CC)CC)[C@H](NC(C)=O)[C@@H](N)C1 [Oseltamivir Phosphate],1.49,1.2,1.23,0.91,0.386,1.62
O=C(Nc1cccnc1)N1CCC(Cc2cccc(Oc3ccc(C(F)(F)F)cn3)c2)CC1,0.844,1.34,0.774,0.825,1.94,0.736
O=C(O)/C=C/c1ccc(O)c(O)c1 [Caffeic Acid],0.946,0.603,1.61,0.961,0.639,1.23
O=C1NC(=O)C(c2ccccc2)(c2ccccc2)N1 [Phenytoin],0.857,0.495,1,1.34,0.945,0.752
C[C@@H]1O[C@@H]1P(=O)(O)O [Fosfomycin Disodium],1.44,0.52,0.647,0.793,0.716,0.92
CCCCCCCCCCCCCCCC(=O)O[C@@H]1[C@@H](O)[C@@H](O)[C@@H]([C@H](NC(=O)[C@@H]2C[C@@H](CCC)CN2C)[C@H](C)Cl)O[C@@H]1SC [Clindamycin palmitate HCl],1.39,1.05,0.981,1.12,0.578,1.08
Cn1nnc(-c2ccc(-c3ccc(N4C[C@H](COP(=O)(O)O)OC4=O)cc3F)cn2)n1 [Tedizolid Phosphate],0.75,0.64,0.82,0.929,0.638,0.87
